# SW480 rerep = A quantitative high throughput screen for small molecules that induce DNA re-replication in SW480 colon adenocarcinoma cells; Potency, µM (titrated, usually from 46.1 µM), without a hit: at the top dose re-replication activation, actives largely listed as activators; AID 624297, 2012; SW480 DNA re-replication, Hoechst DNA content imaging, 48 h; 340,000 tested, 1.8% active; note: % of control where 0% means no effect; nearly all actives have a fitted effect of over 55% in size
#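 Cells (250 per well) received 23 nL compound or DMSO by pin tool and were kept 48 hr at 37 C, 5% CO2. Nuclei were then stained with Hoechst for 40 min and scanned for DNA content.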
# PINK1 expr mod = A Quantitative High throughput Screen to Identify Chemical Modulators of PINK1 Expression; PINK1 immunofluorescence, high-content cytometry, 24 h; Potency, µM (series often up to 76.6 µM), for the others: top-dose activation (PINK1 increase), hits mostly activators; 410,000 tested, 0.2% active; AID 624263, 2012; active = well fitted activation curve with a large enough effect; inconclusive = small, poorly fitted or top-dose-only effect; cell line not stated here; note: % of control where 0% means no effect; nearly all actives have a fitted effect of over 65% in size
#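 Measures PINK1 amount and localization on or inside mitochondria by immunofluorescence. Stable cells get compounds at 5 concentrations for 24 hours before fixation and staining; CCCP controls included.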
# KB-V1 cytotox = qHTS assay for MDR1-selective chemotherapeutics: Primary screen using the drug-selected MDR subline cells KB-V1; KB-V1 MDR cells viability, CellTiter-Glo, 72 h; Potency, µM (titrated, usually from 46.1 µM), most hits filed as cytotoxic; 400,000 tested, 3.4% active; note: % is set by controls: 0 for no effect and ±100 for the full control effect; nearly all actives have a fitted effect of over 60% in size
#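 qHTS viability screen in drug-selected KB-V1 MDR cells: 72 h compound treatment at 37 degrees C, ATP luminescence end point.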
# MCF10A rerep = A quantitative high throughput screen for small molecules that induce DNA re-replication in MCF 10a normal breast cells; MCF 10A DNA re-replication, Hoechst nuclear intensity, 48 h; AID 624296, 2012; 350,000 tested, 2.9% active; Potency, µM (doses to about 46.1 µM), for the others: at the highest dose activity, positive = re-replication, actives largely listed as activators; note: % of control where 0% means no effect; nearly all actives have a fitted effect of over 50% in size
# KB-3-1 tox = qHTS assay for MDR1-selective chemotherapeutics: Primary screen using the parental adenocarcinoma cell KB-3-1 | KB-3-1 viability, CellTiter-Glo ATP luminescence, 72 h | Potency, µM (top dose mostly 46.1 µM), hits mostly cytotoxic | 400,000 tested, 1.4% active; note: % is set by controls: 0 for no effect and ±100 for the full control effect; nearly all actives have a fitted effect of over 60% in size
#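 Screening of KB-3-1 cells (DMEM, 10% FBS, phenol-red free) ran from lowest to highest compound concentration; after 72 h at 37 °C viability was read luminescently and curves fitted.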
# The depositor's hits bear a star; i = inactive; u = inconclusive; x = no result given; [ ] = remark or other dose. An excerpt weighted towards active compounds, which were near 6.7% of everything screened. Unless noted, calls come from the whole dose curve; as a rule, active = well fitted curve in the direction sought with a large enough effect; inconclusive = small, poorly fitted or top-dose-only effect, or another doubt; inactive = no such curve, though single readings can be large; an effect the other way counts as inactive or inconclusive. Potency is the fitted concentration of half-maximal effect.
SMILES,SW480 rerep,PINK1 expr mod,KB-V1 cytotox,MCF10A rerep,KB-3-1 tox
CCOC(=O)c1ccc(NC(=O)COc2ccccc2CNCCc2ccccc2)cc1,-12%,0%,i,2.3µM*,i
CCn1cc(C(=O)O)c(=O)c2cnc(N3CCN(C(=S)Nc4ccccc4)CC3)nc21,-68%,-1%,i,u,i
Cc1ccc(C(=O)N2CCOc3ccc(CN4CCN(Cc5ccccn5)CC4)cc3C2)cc1,x,0%,x,x,x
CC(C(=O)N(C)C1CCS(=O)(=O)C1)N1C(=O)/C(=C/c2ccc(F)cc2)SC1=S (configuration not stated),u,5%,i,21%,i
CC(=O)CSc1cc(C)nc2c(-c3ccccc3)c(C)nn12,-2%,-2%,u,7%,u
CCC1CCCCN1C(=O)COc1cccc2c1CCN(C)C2=O (configuration not stated),-5%,4%,21µM*,-4%,i
CCOc1ccc(-c2cn3c(n2)sc2cc(C(=O)NCCCN4CCCCC4)ccc23)cc1,x,4%,21µM*,x,u
COc1ccc(NC(=O)C2Cc3c(-c4cccc(C(C)=O)c4)ccnc3O2)cn1 (configuration not stated),x,10%,i,x,2.1µM*
CCN1CCCC1CNCc1ccc(OCc2ccc(Cl)nc2)c(OC)c1 (configuration not stated),23%,3%,i,5.8µM*,i
CC1(C)Cc2c(c(N3CCOCC3)nc3snc(Br)c23)CO1,0%,-2%,i,0%,i
COc1ccc(/C=C/c2c(-c3ccc(OC)cc3)oc(=O)c3cc(OC)c(OC)cc23)cc1,7%,1%,i,3%,i
C[n+]1cccc(C2C(C#N)=C(N)Oc3c2ccc2ccccc32)c1 (configuration not stated),18µM*,1%,u,u,u
O=C(c1ccncc1)N1CCC[C@@]2(CCN(c3ccccn3)C2)C1,x,0%,x,x,x
NNC(=O)c1ccc(COc2ccc([N+](=O)[O-])cc2)o1,19%,0%,i,-1%,i
O=C1CCCC2=C1C(c1cccc(O)c1)c1c(ccc3ncccc13)N2 (configuration not stated),u,7%,i,18µM*,i
COC(=O)C1C(O)=C(C(C)=Nc2cccc3ccccc23)C(=O)CC1(C)C (configuration not stated),5.8µM*,0%,i,12%,i
CCc1ccccc1NC(=O)Cn1nnc(C(=O)NCc2ccco2)c1N,x,7%,u,x,8.2µM*
Cc1ccc2nc(N3C(=O)C(O)=C(C(=O)c4ccco4)C3c3cccs3)sc2c1 (configuration not stated),u,-2%[38.3 µM],13µM*,21µM*,i
CCOC(=O)c1sc2nc(CC(=O)OC)nc(NCC(=O)OC)c2c1C,-3%,4%[38.3 µM],i,0%,i
CC(C)NC(=O)N1CC[C@@]2(CCCN(C(=O)c3csnn3)C2)C1,x,0%,x,x,x
Cc1nnc2c3ccccc3nc(N3CCN(c4cccc(Cl)c4)CC3)n12,x,0%,u,x,i
O=C(CSc1n[nH]c(-c2ccccc2Cl)n1)NCc1ccc(F)cc1,x,1%,i,x,i
Cc1cc(=O)n(Cc2cccc(Cl)c2)c2c1c(C)nn2-c1ccccc1,x,2%,u,x,i
O=C(NCc1cccnc1)c1sc2ccccc2c1Cl,-3%,11%[38.3 µM],i,-3%,u
N=c1oc2cc(O)ccc2cc1C(=O)Nc1ccc(Cl)cc1,2.6µM*,u,i,1.6µM*,u
SMILES,SW480 rerep,PINK1 expr mod,KB-V1 cytotox,MCF10A rerep,KB-3-1 tox
COc1ccccc1N1CCN(C(=O)c2oc3ccccc3c2C)CC1,15µM*,8%[38.3 µM],i,u,i
CC(C)(C)c1ccc(Oc2nc3ccccn3c(=O)c2/C=C(\C#N)c2nc3ccccc3[nH]2)cc1,x,28µM*,i,x,i
COc1ccc(S(=O)(=O)N(C)C)cc1NC(=O)CSC(C)C(=O)Nc1cc(C)on1 (configuration not stated),0%,-1%,i,0%,i
O=C(NCc1ccco1)c1cc([N+](=O)[O-])ccc1N1CCCCC1,3%,-1%,i,u,i
CN(Cc1c(C(=O)N/N=C/c2ccccc2O)nnn1-c1nonc1N)C1CCCCC1,x,2%,u,x,18µM*
Cc1ccc(C)c(N2CCN(C(=O)c3ccc(CS(=O)(=O)c4ccc(Br)cc4)o3)CC2)c1,x,2%,i,x,u
CN1CCN(S(=O)(=O)c2ccc(Cc3ccc(S(=O)(=O)N4CCN(C)CC4)cc3)cc2)CC1,9%,-2%,i,21µM*,i
C[C@@H]1CN([C@H](C)CO)C(=O)CCCn2cc(nn2)CO[C@H]1CN(C)C(=O)Nc1ccccc1,x,-2%,i,x,i
CCc1nnc(NC(=O)CCN(c2cc(C)cc(C)c2)S(=O)(=O)c2ccc(Cl)cc2)s1,26%,3%,2.6µM*,u,u
COc1ccc2cc(-c3ccn[nH]3)ccc2c1,1%,-1%,u,13%,7.3µM*
CC(C)Cn1nc(C(=O)Nc2cccc(S(=O)(=O)N3CCCC3)c2)c2ccccc2c1=O,7%,-1%,4.6µM*,17%,i
Cc1noc(C)c1C(=O)N1CCC1(C)C(=O)NS(=O)(=O)c1ccccc1C(F)(F)F (configuration not stated),x,3%,i,x,i
CN(C)c1ccc(C=c2c3cc([N+](=O)[O-])ccc3n3c2cc(-c2ccccc2)[n+]3C)cc1,7%,0%,i,u,5.2µM*
Cc1ccc(S(=O)(=O)Cc2ccc(C(=O)NCCc3ccc(Cl)cc3)o2)cc1,x,1%,i,x,i
O=C(NCCN1CCOCC1)c1cnn(-c2nccc(-c3ccccc3C(F)(F)F)n2)c1C1CC1,x,0%,x,x,x
COC(=O)Cn1c(=NC(=O)c2nc3ccccc3s2)sc2cc(S(N)(=O)=O)ccc21,-12%,-1%,i,u,u
CCN1C(=O)S/C(=C/c2ccc(Sc3nc4ccccc4[nH]3)o2)C1=O,1.5µM*,u,u,u,i
Cc1cccc(C)c1NC(=O)CN(C)CC(=O)Nc1ccc(F)c(Cl)c1,-2%,0%,15µM*,-1%,i
Cc1cnc(CNC(=O)c2csc([C@@H]3C[C@H](O)[C@@H](CO)O3)n2)cn1,x,0%,i,x,u
CN1CC(c2ccc(Cl)c(Cl)c2)[C@@]2(COc3ccccc3C2=O)[C@@]12C(=O)Nc1ccccc12 (some centres not stated),u,u,9.2µM*,16µM*,u
Cc1ccc(/C=C/c2ccc(N(C)C)cc2)[n+](C)c1,-2%,u,i,-11%,2.1µM*
CN(C)c1ccc(/C=C/c2ccnc3ccccc23)cc1,x,8%,u,x,12µM*
